SMILES strings stand for the structures. Results filed as inconclusive are left out. Activity calls are given as the source filed them. Unless noted, the call rests on the fitted dose curve; in most records, active means well fitted curve in the direction sought with a large enough effect; inconclusive means small, poorly fitted or top-dose-only effect, or another doubt; inactive means no such curve, though single readings can be large; an effect the other way counts as inactive or inconclusive.

Assay [1] is described as follows: qHTS Assay for Identification of Small Molecule Inducers of Hypoxia Response (AID 2120; active means well fitted curve in the direction sought with a large enough effect in the signal ratio, with a control signal flat, not every such curve was filed as active; the % refers to the signal ratio). The essentials: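 Reporter induction read as the CCF4 blue/green (460nm/530nm) emission ratio after 2.5 h dye loading at room temperature. ME-180 HRE-beta-lactamase cells received titrated compounds for 17 h at 37 degrees Celsius; AC50 values derived.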
In general terms: In qHTS, concentration-response curves come from the screen itself.

Assay [2] can be described thus: qHTS for differential inhibitors of proliferation of Plasmodium falciparum line HB3 (AID 1886).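 Further: parasites grown with compound for 72 h before SYBR Green readout.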 Further: potency means the concentration at half of the fitted maximal effect. To be noted: Potency: Plasmodium falciparum HB3 proliferation inhibition.
Assay [3] addresses Ferritin light chain (Equus caballus) (UniProt P02791). Nature of the assay: qHTS Validation Assay for Identification of Novel General Anesthetics (AID 2323). Further: series mostly up to about 77 µM. The method in brief:
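Normalized fluorescence response, scaled between free 1-AMA and 1-AMA/apoferritin complex, fitted to a four-parameter Hill equation for concentration-effect values. Binding mix: 10 uM horse-spleen apoferritin, 50% saturated 1-AMA in PBS; read 380/535 nm after 10 min.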

Assay [4] addresses ATP-dependent DNA helicase Q1 (Homo sapiens) (UniProt P46063). In words: qHTS Validation Assay for Inhibitors of RecQ-Like Dna Helicase 1 (RECQ1) (AID 2353). The method in brief:
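RECQ1T1 50 nM; forked duplex (20 bp + 30-nt ss tails) 200 nM, ATP 2 mM final; pH 8.0, 2 mM MgCl2, 2.5 ug/ml poly(dI-dC); 15 min compound preincubation; discontinuous kinetic read over 2 h at RT.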

In assay [5] the target is RecQ-like DNA helicase BLM (Homo sapiens) (UniProt P54132). In words: qHTS Validation Assay for Inhibitors of Bloom's syndrome helicase (BLM) (AID 2364). The essentials:
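50 nM BLM preincubated 15 min at room temperature with compound in pH 8.0 Tris buffer containing 2.5 ug/ml poly(dI-dC); started with 200 nM TAMRA/BHQ-2 forked duplex and 2 mM ATP (final). Unwinding read as TAMRA fluorescence increase, two reads 2 h apart.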

Assay [6] in a line: Cytometric Cell-Based qHTS for Inhibitors of the mTORC1 Signaling Pathway in MEF (Tsc2-/-, p53-/-) Cells (AID 2660).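 Further: percent of cells above a phospho-rpS6 to PI ratio cutoff in each well; series mostly up to about 38 µM.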 The essentials:
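Tsc2-/-, p53-/- MEFs (empty vector) exposed to compound 24 h at 37 C, fixed, stained with Alexa-488 anti-phospho-rpS6 Ser235/236 and propidium iodide. Acumen laser scanning; phospho-S6/PI ratio thresholded against 7.5 nM rapamycin, reported as % positive cells.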

A short description of assay [7]: High Content Imaging Cell-Based qHTS for Inhibitors of the mTORC1 Signaling Pathway in MEF (Tsc2-/-, p53-/-) Cells (AID 2666).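 Further: percent of cells scored positive for phospho-rpS6 Ser235/236 immunostaining by imaging.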 The method in brief:
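MEF Tsc2-/- p53-/- (empty vector), DMEM/10% FBS; cpd 24 h 37 °C; PFA fix, Alexa-488 p-rpS6 S235/236 Ab, Hoechst; imaged; rapamycin-defined inhibition; % positive cells/well.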

The nature of assay [8]: Cytometry Cell-Based qHTS for Inhibitors of the mTORC1 Signaling Pathway in MEF cells (AID 2668).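 Further: Tsc2-/- p53-/- mouse embryonic fibroblasts stably re-expressing wild-type Tsc2; percent cells positive for phospho-rpS6 Ser235/236 relative to propidium iodide stain; series mostly up to about 38 µM.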 The essentials:
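In MEFs grown in DMEM + 10% FBS, a 24 hrs compound exposure preceded imaging of phospho-rpS6 Ser235/236 by laser-scanning cytometry.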

The nature of assay [9]: Validation screen for small molecules that induce DNA re-replication in MCF 10A normal breast cells (AID 463097). Further: nearly all actives have a fitted effect of over 60% in size. The essentials: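 Following 48 hr compound incubation (37 C, 5% CO2), MCF 10A cells receive Hoechst for 40 min at 37 C. Nuclei are then scanned (excitation 405 nm, emission 500-530 nm) for total fluorescence intensity.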
The target of assay [10] is Ubiquitin carboxyl-terminal hydrolase 2 (Homo sapiens) (UniProt O75604). In words: qHTS Validation Assay for Inhibitors of Ubiquitin-specific Protease USP2a Using CHOP2 as the Reporter (AID 463106). The method in brief:
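Fluorescence read-out at Ex 485nm/Em 531nm after 60min RT, following addition of 25nM Ub-CHOP2 plus 25nM reporter substrate to USP2 core (10nM) pretreated 30min with compound. Data normalized to NEM full inhibition; concentration-response curves fitted.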

Assay [11] addresses Tumor susceptibility gene 101 protein (Homo sapiens) (UniProt Q99816). Nature of the assay: qHTS Validation Assay for Iinhibitors of HIV-1 Budding by Blocking the Interaction of PTAP/TSG101 (AID 485342; calls by dose curve). The essentials:
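Compound wells held the Tsg101 binding domain (10 uM) and a FITC-conjugated PTAP peptide (50 nM) in buffer at pH 7.5 containing 0.15 M NaCl and 0.01% Tween 20; polarization was recorded after 20 min, r.t.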

A short description of assay [12]: qHTS Validation Assay to Find Inhibitors of Chronic Active B-Cell Receptor Signaling (AID 485345; active means well fitted curve in the direction sought with a large enough effect in the main read-out, with a control signal flat, not every such curve was filed as active). The essentials: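 TMD8 ABC-DLBCL cells stably carrying doxycycline-inducible IkappaBalpha–green luciferase fusion plus unfused red luciferase; compounds 46 uM to 3 nM, 4 h at 37C with doxycycline. Corrected green/red luminescence ratio normalized to 10 uM MG-132 and basal cell wells; curves fitted.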

Assay [13] addresses Beta-2 adrenergic receptor (Homo sapiens) (UniProt P07550). Nature of the assay: qHTS validation assay of beta-arrestin-biased ligands of beta2-adrenergic receptor (AID 485366). The method in brief:
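qHTS, Tango cells, 1500 cells/well, DMEM + 1% FBS. Cpd 18 hr at 37 degrees C. Luciferin/ATP/CoA detection mix, 15 min RT, luminescence read. %Activity from corrected signal; CRC fit, curve class.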

Assay [14] is described as follows: qHTS for differential inhibitors of proliferation of Plasmodium falciparum line W2 (AID 1883).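 Further: potency means the concentration at half of the fitted maximal effect; parasites grown with compound for 72 h before lysis and staining.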 The settings on record: Potency: Plasmodium falciparum W2 proliferation inhibition.
Assay [15] addresses DNA polymerase III PolC-type (Bacillus subtilis (strain 168)) (UniProt P13267). In words: qHTS Validation Assay for the Inhibitors of DNA Replication in Gram-Positive Bacteria (AID 485295).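 Further: reconstituted holoenzyme with PolC plus beta clamp SSB and primase; PicoGreen fluorescence of double-stranded DNA made on primed circular M13 template; series mostly up to about 57 µM.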 The essentials: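 Inhibition of DNA synthesis by the reconstituted PolC holoenzyme, monitored through PicoGreen staining of dsDNA formed from ssM13Gori, dNTPs and NTPs, with compound preincubation and room-temperature reaction.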

Assay [16] in a line: High Content Imaging Cell-Based qHTS for Inhibitors of the mTORC1 Signaling Pathway in MEF Cells (AID 2667).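 Further: Tsc2-/- p53-/- MEFs stably re-expressing wild-type Tsc2 exposed 24 h; series mostly up to about 38 µM.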 The method in brief: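 Read-out is the share of phospho-rpS6-positive cells per well, from Hoechst-normalized Alexa-488 Ser235/236 staining imaged on IN Cell. Cells: WT Tsc2-expressing Tsc2-/-, p53-/- MEFs exposed to compound for 24 hrs.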

Chain of ATP-dependent DNA helicase Q1 (Homo sapiens) (P46063 whole entry, looked up): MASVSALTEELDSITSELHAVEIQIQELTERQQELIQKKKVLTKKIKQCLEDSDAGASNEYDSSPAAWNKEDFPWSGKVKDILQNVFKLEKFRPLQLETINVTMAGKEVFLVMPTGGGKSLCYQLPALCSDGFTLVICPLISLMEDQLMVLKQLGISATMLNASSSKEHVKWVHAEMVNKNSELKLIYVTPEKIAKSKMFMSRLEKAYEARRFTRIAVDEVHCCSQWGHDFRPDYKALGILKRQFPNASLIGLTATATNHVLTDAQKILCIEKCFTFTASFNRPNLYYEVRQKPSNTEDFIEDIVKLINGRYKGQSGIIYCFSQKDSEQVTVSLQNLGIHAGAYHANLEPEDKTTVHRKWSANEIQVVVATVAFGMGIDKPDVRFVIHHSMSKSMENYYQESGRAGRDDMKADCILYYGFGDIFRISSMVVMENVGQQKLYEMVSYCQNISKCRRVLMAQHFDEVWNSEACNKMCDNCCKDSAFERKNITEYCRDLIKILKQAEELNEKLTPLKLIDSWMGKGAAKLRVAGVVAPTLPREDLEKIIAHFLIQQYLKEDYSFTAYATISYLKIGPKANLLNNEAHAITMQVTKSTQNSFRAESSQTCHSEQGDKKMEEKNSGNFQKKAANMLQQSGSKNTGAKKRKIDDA
Chain of RecQ-like DNA helicase BLM (Homo sapiens) (P54132 whole entry, looked up): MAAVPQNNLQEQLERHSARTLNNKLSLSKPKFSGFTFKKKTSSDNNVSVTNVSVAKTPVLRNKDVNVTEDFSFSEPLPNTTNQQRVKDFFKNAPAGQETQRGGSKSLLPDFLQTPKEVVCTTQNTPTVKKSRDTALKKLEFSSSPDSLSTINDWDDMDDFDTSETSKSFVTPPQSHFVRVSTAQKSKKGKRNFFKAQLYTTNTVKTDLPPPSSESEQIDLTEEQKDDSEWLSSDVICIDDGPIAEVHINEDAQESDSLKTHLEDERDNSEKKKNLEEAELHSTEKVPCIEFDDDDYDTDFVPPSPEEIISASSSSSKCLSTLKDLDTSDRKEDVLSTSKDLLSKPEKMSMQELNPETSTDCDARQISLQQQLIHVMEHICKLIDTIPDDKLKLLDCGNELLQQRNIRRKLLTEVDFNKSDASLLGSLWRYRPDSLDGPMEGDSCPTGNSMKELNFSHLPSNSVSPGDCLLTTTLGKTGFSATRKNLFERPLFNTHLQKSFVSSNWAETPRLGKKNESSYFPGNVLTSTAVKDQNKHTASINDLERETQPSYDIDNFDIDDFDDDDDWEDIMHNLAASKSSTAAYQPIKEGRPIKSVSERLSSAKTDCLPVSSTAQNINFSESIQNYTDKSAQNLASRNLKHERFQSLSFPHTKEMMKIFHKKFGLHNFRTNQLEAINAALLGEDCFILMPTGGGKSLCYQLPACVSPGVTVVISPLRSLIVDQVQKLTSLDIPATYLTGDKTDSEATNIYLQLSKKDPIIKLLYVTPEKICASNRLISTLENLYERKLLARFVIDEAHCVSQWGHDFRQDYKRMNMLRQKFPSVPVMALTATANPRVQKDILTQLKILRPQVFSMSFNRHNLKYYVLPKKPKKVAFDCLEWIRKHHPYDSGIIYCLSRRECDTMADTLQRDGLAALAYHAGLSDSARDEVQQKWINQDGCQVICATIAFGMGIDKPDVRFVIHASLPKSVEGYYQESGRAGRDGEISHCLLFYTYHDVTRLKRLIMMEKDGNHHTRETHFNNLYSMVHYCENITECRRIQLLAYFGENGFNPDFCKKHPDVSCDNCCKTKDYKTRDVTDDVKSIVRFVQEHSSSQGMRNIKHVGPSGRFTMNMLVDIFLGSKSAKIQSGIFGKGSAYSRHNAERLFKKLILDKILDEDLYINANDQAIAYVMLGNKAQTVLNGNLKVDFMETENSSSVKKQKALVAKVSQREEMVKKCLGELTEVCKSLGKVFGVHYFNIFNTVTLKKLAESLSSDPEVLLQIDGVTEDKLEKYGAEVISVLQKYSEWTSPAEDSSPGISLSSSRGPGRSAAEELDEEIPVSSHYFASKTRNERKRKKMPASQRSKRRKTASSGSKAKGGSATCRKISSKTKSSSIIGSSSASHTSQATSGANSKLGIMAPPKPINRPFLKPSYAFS
Chain of Beta-2 adrenergic receptor (Homo sapiens) (P07550 whole entry, looked up): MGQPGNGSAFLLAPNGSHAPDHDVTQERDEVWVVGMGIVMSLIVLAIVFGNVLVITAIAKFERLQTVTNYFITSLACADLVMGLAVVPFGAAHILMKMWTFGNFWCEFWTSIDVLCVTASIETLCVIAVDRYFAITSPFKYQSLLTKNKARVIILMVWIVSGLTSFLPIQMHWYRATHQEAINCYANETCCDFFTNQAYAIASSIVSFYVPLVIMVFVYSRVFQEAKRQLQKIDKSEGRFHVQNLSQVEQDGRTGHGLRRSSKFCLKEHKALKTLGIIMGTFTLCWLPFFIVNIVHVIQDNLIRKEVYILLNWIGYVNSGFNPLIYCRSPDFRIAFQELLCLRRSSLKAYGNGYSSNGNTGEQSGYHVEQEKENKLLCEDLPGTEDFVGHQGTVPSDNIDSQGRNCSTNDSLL
Chain of DNA polymerase III PolC-type (Bacillus subtilis (strain 168)) (P13267 whole entry, looked up): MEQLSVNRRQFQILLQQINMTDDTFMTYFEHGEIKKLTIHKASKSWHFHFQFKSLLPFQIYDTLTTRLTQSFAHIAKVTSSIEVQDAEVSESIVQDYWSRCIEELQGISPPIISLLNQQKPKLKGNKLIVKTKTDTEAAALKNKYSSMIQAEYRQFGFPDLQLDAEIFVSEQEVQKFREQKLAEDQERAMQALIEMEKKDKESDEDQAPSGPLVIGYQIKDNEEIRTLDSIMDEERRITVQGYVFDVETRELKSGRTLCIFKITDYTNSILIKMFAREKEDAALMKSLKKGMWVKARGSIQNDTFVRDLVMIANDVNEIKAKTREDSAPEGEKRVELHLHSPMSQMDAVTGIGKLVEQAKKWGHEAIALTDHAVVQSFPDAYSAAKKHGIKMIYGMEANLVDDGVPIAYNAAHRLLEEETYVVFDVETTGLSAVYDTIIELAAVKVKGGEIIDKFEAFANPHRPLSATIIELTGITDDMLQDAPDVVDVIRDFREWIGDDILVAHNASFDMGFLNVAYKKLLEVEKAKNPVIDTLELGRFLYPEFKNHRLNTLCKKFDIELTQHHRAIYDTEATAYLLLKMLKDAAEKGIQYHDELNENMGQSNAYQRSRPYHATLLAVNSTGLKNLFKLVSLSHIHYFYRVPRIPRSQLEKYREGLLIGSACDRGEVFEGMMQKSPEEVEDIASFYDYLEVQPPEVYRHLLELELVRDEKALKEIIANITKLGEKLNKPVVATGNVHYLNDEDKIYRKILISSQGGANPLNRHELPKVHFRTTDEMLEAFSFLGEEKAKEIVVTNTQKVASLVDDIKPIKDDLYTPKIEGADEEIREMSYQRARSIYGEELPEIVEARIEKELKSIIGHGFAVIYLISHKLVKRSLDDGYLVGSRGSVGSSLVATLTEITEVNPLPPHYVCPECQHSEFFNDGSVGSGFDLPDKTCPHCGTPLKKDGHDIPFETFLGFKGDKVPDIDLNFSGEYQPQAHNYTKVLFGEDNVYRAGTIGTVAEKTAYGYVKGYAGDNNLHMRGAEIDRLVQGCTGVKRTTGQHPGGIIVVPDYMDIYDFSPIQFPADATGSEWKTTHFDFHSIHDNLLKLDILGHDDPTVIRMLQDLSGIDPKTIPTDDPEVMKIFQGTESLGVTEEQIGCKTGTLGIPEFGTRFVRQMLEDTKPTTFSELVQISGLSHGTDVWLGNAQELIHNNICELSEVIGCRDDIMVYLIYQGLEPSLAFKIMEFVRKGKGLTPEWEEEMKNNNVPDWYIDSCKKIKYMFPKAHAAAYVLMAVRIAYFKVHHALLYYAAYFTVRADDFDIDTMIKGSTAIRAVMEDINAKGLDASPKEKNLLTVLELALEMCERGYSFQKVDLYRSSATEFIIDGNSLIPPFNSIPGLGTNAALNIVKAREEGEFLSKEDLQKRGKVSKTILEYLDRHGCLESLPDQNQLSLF
Chain of Ferritin light chain (Equus caballus) (P02791 2-175 limits assumed): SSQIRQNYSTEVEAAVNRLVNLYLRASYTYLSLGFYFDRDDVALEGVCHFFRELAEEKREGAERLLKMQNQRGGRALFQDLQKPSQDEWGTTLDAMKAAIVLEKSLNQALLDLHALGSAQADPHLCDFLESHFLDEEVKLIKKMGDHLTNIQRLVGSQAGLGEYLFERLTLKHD
Chain of Ubiquitin carboxyl-terminal hydrolase 2 (Homo sapiens) (O75604 whole entry, looked up): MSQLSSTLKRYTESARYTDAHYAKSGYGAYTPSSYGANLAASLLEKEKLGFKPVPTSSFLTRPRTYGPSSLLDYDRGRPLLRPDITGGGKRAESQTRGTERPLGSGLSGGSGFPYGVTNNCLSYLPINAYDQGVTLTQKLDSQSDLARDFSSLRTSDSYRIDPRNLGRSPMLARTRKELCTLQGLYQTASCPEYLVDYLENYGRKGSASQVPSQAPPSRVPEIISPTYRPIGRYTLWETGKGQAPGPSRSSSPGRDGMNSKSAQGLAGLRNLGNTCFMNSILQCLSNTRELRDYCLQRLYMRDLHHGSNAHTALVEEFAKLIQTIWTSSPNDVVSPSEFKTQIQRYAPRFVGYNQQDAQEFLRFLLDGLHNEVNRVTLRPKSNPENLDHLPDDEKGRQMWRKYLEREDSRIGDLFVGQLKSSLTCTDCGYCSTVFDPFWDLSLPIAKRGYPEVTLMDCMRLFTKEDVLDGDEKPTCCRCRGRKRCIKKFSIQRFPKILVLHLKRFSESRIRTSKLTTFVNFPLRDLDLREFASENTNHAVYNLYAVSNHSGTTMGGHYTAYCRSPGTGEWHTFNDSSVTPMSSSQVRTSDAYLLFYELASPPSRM

Turning to `O=C(O)c1cc(O)c(O)c(O)c1`, in assay [1], the result was inactive.

For `CN(C)CCC(c1ccc(Cl)cc1)c1ccccn1` (stereo not drawn), the Potency entry in [2], in [3], in assay [4], in assay [5], in assay [7] and in assay [8] was “inactive” in each case. Besides, the Potency result in [9] and in assay [10] was “inactive” each time. The outcome in assay [6], in assay [11], in [12] and in assay [13] was inactive.

For `CCCn1c(=O)c2[nH]c(-c3ccc(OCC(=O)NCCN)cc3)nc2n(CCC)c1=O`, the Potency in assay [14] was 12.6 µM (active). The Potency entry in assay [3], in [4], in assay [5], in assay [7], in assay [8] and in [9] was “inactive” throughout. The Potency entry in assay [10] and in [15] was “inactive” each time. In addition, the compound was called inactive in assay [6], in [11], in assay [12] and in assay [13].

Turning to `COc1cccc(OC)c1OCCNCC1COc2ccccc2O1` (stereo not drawn), in assay [14], the Potency is 3.98 µM (active). Further, the Potency result in assay [3], in assay [4], in [5], in [7], in assay [8] and in assay [9] was “inactive” in each case. The Potency result in assay [10] and in assay [15] was “inactive” each time. The result in assay [6], in assay [11] and in assay [12] was inactive.

For the compound `O=c1[nH]c2ccccc2n1CCCN1CCN(C(c2ccccc2)c2ccccc2)CC1`, the Potency in assay [14] is 4.47 µM (active); in assay [2], 14.1 µM (active). Moreover, the Potency entry in assay [4] and in assay [9] was “inactive” each time.

As for `O=Nc1ccc2oc(=O)ccc2c1`, the Potency in [2] is 12.6 µM (active). Moreover, the Potency result in assay [4] and in assay [10] was “inactive” in each case. The compound was called inactive in assay [11] and in assay [13].

Regarding `NCCCS(=O)(=O)O`, in assay [14], the Potency was 11.2 µM (active). Besides, the Potency entry in assay [3], in assay [4], in [5], in [7], in assay [16] and in [8] was “inactive” throughout. In assay [10], the Potency entry was “inactive”. In addition, the call in assay [6], in [11], in [12] and in [13] was inactive.

Take `Oc1ccccc1O`: the Potency entry in [3], in [4], in assay [7], in assay [10] and in assay [15] was “inactive” each time. For the same compound, the result in assay [11] was inactive.

On to `S=c1[nH]c2ccccc2s1`, for which, in [1], the result was inactive.

Take `c1ccc2sc(SSc3nc4ccccc4s3)nc2c1`: the compound was classed as inactive in [1].

Turning to `CC(C)NC[C@H](O)COc1cccc2[nH]ccc12`, the Potency result in assay [3], in assay [4], in assay [7], in assay [16], in assay [8] and in assay [9] was “inactive” each time. Besides, the Potency entry in assay [10] and in assay [15] was “inactive” throughout. The result in assay [6], in [11], in assay [12] and in assay [13] was inactive.

`CN(C)c1ccc(/C=C2\C(=O)Nc3ccccc32)cc1`: the Potency in assay [14] is 12.6 µM (active); in assay [2], 10 µM (active). Moreover, the Potency result in assay [4], in assay [7] and in assay [10] was “inactive” each time. Also, the outcome in [6], in assay [11] and in assay [13] was inactive.

Turning to `Nc1nc2ccc([N+](=O)[O-])cc2s1`, the compound was called inactive in assay [1].

For `Cc1ccc(O)c(N=Nc2ccccc2)n1`, in assay [14], the Potency was 10 µM (active). In addition, the Potency entry in [4], in assay [5], in assay [7], in assay [16], in [8] and in [9] was “inactive” each time. Also, the Potency entry in assay [10] and in [15] was “inactive” in each case. The result in assay [6], in [11], in assay [12] and in [13] was inactive.

Take `CCCCC#Cc1nc(NC)c2ncn([C@@H]3O[C@H](CO)[C@@H](O)[C@H]3O)c2n1`: the compound was classed as inactive in assay [6] and in assay [11]. The Potency entry in [7], in [16], in assay [8], in assay [10] and in assay [15] was “inactive” in each case.

On to `NCCO`, for which the compound was classed as inactive in assay [1].

For `COC(=O)c1c(C)[nH]c(C)c1C(=O)c1ccccc1Cc1ccccc1`, the values for the Potency in assay [14] and in assay [2] were 8.91 µM (active) and 12.6 µM (active), respectively. Also, the Potency result in assay [4], in assay [7], in assay [16], in [8], in [9] and in assay [10] was “inactive” throughout. Also, the compound was called inactive in assay [6], in assay [11] and in [13].

As for `O=C1CN(/N=C/c2ccc([N+](=O)[O-])o2)C(=O)N1`, the compound was classed as inactive in [1].

On to `Nc1ccc(O)c(C(=O)O)c1`, for which the call in [1] was inactive.

In the case of `C#C[C@]1(O)CC[C@H]2[C@@H]3CCc4cc(O)ccc4[C@H]3CC[C@@]21C`, the outcome in assay [1] was inactive.

In the case of `COc1cc(/C=C/C(=O)CC(=O)/C=C/c2ccc(O)c(OC)c2)ccc1O`, in [1], the outcome was inactive.

In the case of `NCCNC(=O)c1ncsc1-c1cccc(F)c1`, the Potency result in assay [2], in assay [3], in assay [4], in assay [5], in [7] and in [16] was “inactive” each time. Also, the Potency result in assay [8], in assay [9], in assay [10] and in assay [15] was “inactive” in each case. In addition, the outcome in assay [6], in [11], in [12] and in assay [13] was inactive.

Values taken from PubChem BioAssay (NCATS).
